In PubChem BioAssay:
Active and inactive are the calls of the source.

Experiments:
[1] = small molecules captured by biotinylated probe aFSTL3 – biochemical, small-molecule microarray, fluorescence 635/667, stem cell growth factor project, primary screen (AID 1064); conditions: higher = more signal;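 note: measures binding of the biotinylated anti-FSTL3 antibody to printed compounds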
[2] = binders from COS7 lysate, DM2A8 probe, primary screen, torsin A project, cell lysate, small-molecule microarray, fluorescence 635/667 (AID 1065); conditions: higher = more signal, COS7 lysate expressing mutant human TOR1A
[3] = small molecules captured by biotinylated probe aFGF2 – biochemical, small-molecule microarray, fluorescence 635/667, stem cell growth factor project, primary screen (AID 1067); conditions: higher = more signal;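 note: measures binding of biotinylated aFGF2 protein to printed compounds on slides; z-score merges feature fluorescence and signal-to-noise across triplicate slides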
[4] = small molecules captured by biotinylated probe aFGF10 – biochemical, small-molecule microarray, fluorescence 635/667, stem cell growth factor project, primary screen (AID 1071); conditions: higher = more signal;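 note: score merges 667 nm spot intensity and signal to noise from triplicate slides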
[5] = molecular target: Neurogenic locus notch homolog protein 2 (Homo sapiens) (UniProt Q04721); assay: small molecules binding Notch2 protein – biochemical, small-molecule microarray, 635 nm fluorescence, stem cell growth factors, primary screen (AID 1073); conditions: higher = more signal
[6] = molecular target: Pro-neuregulin-1, membrane-bound isoform (Homo sapiens) (UniProt Q02297); assay: small molecules binding neuregulin-1 protein – biochemical, small-molecule microarray, fluorescence 635/667, psychiatric disease protein project, primary screen (AID 1075); conditions: NRG1 binding, 635 nm fluorescence, higher = more signal;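 note: score combines 667 nm spot fluorescence with signal to noise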
Pro-neuregulin-1, membrane-bound isoform (Homo sapiens), sequence (Q02297 whole entry, looked up, the tested form may be a part, canonical isoform): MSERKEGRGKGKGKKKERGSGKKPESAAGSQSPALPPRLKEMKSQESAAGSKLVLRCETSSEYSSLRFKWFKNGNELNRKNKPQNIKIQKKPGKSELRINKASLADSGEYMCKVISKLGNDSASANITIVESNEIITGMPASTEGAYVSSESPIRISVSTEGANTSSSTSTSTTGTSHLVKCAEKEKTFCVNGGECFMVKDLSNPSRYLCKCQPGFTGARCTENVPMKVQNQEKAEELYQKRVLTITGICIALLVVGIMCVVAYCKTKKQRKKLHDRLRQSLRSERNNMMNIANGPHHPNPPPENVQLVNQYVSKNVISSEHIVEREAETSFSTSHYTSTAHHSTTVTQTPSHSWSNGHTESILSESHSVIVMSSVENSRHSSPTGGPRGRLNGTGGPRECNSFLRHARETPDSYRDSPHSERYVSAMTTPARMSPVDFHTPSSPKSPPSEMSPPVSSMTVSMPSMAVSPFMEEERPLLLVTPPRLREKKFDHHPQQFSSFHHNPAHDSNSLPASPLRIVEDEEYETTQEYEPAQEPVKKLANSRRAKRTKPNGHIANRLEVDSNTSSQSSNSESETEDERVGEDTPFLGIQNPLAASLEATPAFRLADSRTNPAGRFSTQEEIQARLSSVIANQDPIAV

[7] = test system: Neuregulin-1 EGF-like domain; assay: small molecules binding NRG1 EGF domain – biochemical, small-molecule microarray, 635 nm fluorescence, primary screen (AID 1081); conditions: higher = more signal;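 note: binding of the protein to compounds printed on small-molecule microarray slides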
[8] = FRG1 expression reporter modulators in myotubes – cell-based, C2C12 myotubes, firefly/Renilla luciferase, luminescence, FRG1 inhibition for FSHD, primary screen (AID 1084); conditions: FRG1 promoter luciferase, higher = more signal, called active from +8 up or from −8 down
[9] = small molecules captured by biotinylated probe aFST – biochemical, small-molecule microarray, fluorescence 635/667, stem cell growth factor project, primary screen (AID 1086); conditions: higher = more signal;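 note: score merges 667 nm fluorescence with signal-to-noise of each printed compound spot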
[10] = binders of probe aHhip on microarray, primary screen, stem cell growth factor project, biochemical, small-molecule microarray, fluorescence 635/667 (AID 1087); conditions: higher = more signal;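 note: score merges spot fluorescence at 667nm with spot signal to noise ratio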
[11] = test system: PRMT1 (protein arginine N-methyltransferase 1); assay: small molecules binding arginine methyltransferase PRMT1 – biochemical, small-molecule microarray, 635 nm fluorescence, primary screen (AID 1088); conditions: higher = more signal;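 note: binding of Prmt1 protein to compounds spotted on small-molecule microarray slides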
[12] = growth effects on S. cerevisiae YJM789 – YJM789 clinical isolate, OD600, 24 h, basal, primary screen (AID 1089); conditions: higher = more signal, called active from +8 up or from −8 down;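 note: growth of clinical yeast isolate S. cerevisiae YJM 789 seeded 1000 cells per well; test concentration not given here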
[13] = S. pombe growth modifiers, basal conditions – strain 972, OD600, 24 h, no modulator, primary screen (AID 1090);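 note: basal condition with compound alone and no growth modifier present; test concentration not given here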; conditions: S. pombe 972 growth, higher = more signal, called active from +8 up or from −8 down
[14] = budding yeast growth modifiers under rapamycin – strain BY4716, OD600, 96 h, primary screen (AID 1091); note: test concentration not given here; conditions: S. cerevisiae BY4716 + rapamycin, higher = more signal, called active from +8 up or from −8 down
[15] = molecular target: Torsin-1A-interacting protein 2 (Homo sapiens) (UniProt Q8NFQ8); assay: small molecules binding lysate-expressed LULL1 – cell lysate, human LULL1 lysate, 635/667 nm fluorescence, primary screen (AID 1092); conditions: small-molecule microarray, hLULL1 lysate binding, 635 nm fluorescence; higher = more signal;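 note: probe is lysate of COS7 cells overexpressing human LULL1; score merges per-feature 667 nm fluorescence with signal-to-noise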
Torsin-1A-interacting protein 2 (Homo sapiens), sequence (Q8NFQ8 whole entry, looked up): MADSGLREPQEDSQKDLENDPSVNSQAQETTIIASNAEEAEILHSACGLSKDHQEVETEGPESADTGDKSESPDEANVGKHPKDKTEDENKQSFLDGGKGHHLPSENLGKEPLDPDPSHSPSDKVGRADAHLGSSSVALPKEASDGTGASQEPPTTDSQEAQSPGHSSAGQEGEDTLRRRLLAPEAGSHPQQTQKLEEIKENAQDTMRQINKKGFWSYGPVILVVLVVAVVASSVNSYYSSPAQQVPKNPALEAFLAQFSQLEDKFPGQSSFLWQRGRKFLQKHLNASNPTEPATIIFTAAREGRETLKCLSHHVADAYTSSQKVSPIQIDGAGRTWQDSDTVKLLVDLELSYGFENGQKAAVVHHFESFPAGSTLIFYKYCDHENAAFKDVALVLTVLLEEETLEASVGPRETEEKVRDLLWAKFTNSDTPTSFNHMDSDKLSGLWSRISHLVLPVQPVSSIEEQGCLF

[16] = optical density change of DRC41 E. coli – strain DRC41, OD650, 24 h, E. coli filamentation project, primary screen (AID 1093);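 note: MC1000 strain lacking acrAB efflux and sulA so SOS filamentation is blocked; test concentration not given here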; conditions: E. coli DRC41 growth, higher = more signal, called active from +8 up or from −8 down
[17] = probe aLefty2 binding to arrayed compounds – biochemical, biotinylated probe, 635/667 nm fluorescence, primary screen (AID 1094); conditions: small-molecule microarray, higher = more signal;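 note: score merges spot fluorescence near 667 nm with spot signal-to-noise ratio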
[18] = test system: Noggin (protein binding on small-molecule microarray); assay: small molecules binding Noggin protein – biochemical, 635/667 nm fluorescence, primary screen (AID 1095); conditions: 635 nm fluorescence, higher = more signal;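 note: score merges 667 nm feature fluorescence with signal to noise over triplicate slides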
[19] = molecular target: Neurogenic locus notch homolog protein 3 (Homo sapiens) (UniProt Q9UM47); assay: small molecules binding NOTCH3 protein – biochemical, 635/667 nm fluorescence, primary screen (AID 1096); conditions: small-molecule microarray, 635 nm fluorescence, higher = more signal
Neurogenic locus notch homolog protein 3 (Homo sapiens), sequence (Q9UM47 whole entry, looked up): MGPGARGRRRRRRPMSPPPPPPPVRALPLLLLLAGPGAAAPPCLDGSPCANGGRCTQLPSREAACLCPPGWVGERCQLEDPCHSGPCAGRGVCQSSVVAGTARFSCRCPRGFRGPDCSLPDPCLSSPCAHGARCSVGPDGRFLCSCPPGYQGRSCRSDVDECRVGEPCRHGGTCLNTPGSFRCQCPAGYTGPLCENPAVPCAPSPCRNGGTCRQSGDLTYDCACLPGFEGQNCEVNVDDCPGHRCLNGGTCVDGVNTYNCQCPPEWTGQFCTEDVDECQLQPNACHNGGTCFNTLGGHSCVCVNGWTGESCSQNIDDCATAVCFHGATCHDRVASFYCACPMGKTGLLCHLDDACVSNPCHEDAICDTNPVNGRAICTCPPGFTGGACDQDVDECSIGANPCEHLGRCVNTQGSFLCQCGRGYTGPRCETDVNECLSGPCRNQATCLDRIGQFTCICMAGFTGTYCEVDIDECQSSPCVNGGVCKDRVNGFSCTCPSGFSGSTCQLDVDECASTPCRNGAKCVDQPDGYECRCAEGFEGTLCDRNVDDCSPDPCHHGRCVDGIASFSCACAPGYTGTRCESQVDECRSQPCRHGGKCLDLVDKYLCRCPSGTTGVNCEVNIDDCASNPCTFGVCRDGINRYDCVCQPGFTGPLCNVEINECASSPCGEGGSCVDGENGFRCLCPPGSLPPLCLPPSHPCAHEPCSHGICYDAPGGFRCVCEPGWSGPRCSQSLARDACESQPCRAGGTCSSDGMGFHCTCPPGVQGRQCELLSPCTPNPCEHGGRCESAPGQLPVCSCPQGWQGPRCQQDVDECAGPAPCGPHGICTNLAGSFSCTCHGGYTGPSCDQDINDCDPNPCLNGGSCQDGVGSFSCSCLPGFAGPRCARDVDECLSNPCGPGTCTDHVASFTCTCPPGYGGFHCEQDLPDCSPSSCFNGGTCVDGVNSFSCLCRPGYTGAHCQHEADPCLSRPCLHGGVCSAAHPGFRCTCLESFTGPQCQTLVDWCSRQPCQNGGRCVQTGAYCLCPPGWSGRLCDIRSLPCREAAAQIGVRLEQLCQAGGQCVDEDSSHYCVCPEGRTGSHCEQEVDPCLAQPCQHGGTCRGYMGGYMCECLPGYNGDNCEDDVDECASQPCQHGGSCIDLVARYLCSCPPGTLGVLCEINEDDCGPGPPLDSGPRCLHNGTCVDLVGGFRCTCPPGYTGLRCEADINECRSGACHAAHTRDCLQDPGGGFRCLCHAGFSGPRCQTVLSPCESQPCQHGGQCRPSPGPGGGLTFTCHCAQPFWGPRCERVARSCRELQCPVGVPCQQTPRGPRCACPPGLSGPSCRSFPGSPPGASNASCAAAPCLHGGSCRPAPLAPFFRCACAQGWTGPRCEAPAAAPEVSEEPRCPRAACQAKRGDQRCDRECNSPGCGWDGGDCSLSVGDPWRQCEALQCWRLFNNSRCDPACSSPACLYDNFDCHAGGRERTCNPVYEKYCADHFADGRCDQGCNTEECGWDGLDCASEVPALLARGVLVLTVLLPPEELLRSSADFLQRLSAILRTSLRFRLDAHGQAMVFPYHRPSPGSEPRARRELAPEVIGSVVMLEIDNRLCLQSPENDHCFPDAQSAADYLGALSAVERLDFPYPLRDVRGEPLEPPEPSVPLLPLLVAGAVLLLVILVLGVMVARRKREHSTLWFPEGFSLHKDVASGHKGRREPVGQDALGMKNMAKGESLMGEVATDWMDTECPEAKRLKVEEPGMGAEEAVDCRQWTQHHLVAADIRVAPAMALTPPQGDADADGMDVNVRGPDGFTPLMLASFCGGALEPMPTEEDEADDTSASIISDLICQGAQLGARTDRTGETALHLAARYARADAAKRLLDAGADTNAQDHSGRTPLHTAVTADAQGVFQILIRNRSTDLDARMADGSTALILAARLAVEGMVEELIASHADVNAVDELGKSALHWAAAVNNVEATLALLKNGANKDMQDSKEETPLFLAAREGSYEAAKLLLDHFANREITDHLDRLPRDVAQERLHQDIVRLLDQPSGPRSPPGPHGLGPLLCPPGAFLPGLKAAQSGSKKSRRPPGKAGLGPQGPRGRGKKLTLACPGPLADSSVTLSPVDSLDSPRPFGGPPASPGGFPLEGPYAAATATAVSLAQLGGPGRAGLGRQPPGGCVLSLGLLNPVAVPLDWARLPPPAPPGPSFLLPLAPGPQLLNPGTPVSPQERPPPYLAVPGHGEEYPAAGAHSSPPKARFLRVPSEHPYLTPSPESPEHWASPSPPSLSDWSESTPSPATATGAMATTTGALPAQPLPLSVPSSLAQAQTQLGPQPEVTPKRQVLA

[20] = probe aEGFR binding to arrayed compounds – biochemical, biotinylated probe, 635/667 nm fluorescence, primary screen (AID 1097); conditions: small-molecule microarray, higher = more signal;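 note: probe is a biotinylated anti-EGFR antibody binding compounds printed on slides; score combines fluorescence near 667 nm and signal to noise of each spot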

Structure (SMILES): O=c1n(-c2ccccc2)c(=O)n2n1CC(COc1ccccc1)=C1[C@@H](CCc3ccccc3)OB(O)C[C@@H]12
- composite z-score [1]: -0.62
- composite z-score [2]: -0.128
- composite z-score [3]: -0.031
- composite z-score [4]: 0.96
- composite z-score [5]: 0.893
- composite z-score [6]: 0.97
- composite z-score [7]: 0.706
- z-score [8]: -4.24 (inactive)
- composite z-score [9]: 0.642
- composite z-score [10]: 0.0524
- composite z-score [11]: 1.42
- z-score [12]: 0.173 (inactive)
- z-score [13]: -3.03 (inactive)
- z-score [14]: -1.44 (inactive)
- composite z-score [15]: 1.39
- z-score [16]: 1.92 (inactive)
- composite z-score [17]: -0.133
- composite z-score [18]: 0.814
- composite z-score [19]: 1.03
- composite z-score [20]: 0.0209

Structure (SMILES): CC(C)(C)OC(=O)CC[C@@]12N=C(c3ccc(OCCCO)cc3)O[C@@H]1c1ccccc1CN(Cc1ccccc1)C2=O
- composite z-score [1]: 0.265
- composite z-score [2]: 0.141
- composite z-score [3]: -0.0118
- composite z-score [4]: 0.294
- composite z-score [5]: 0.549
- composite z-score [6]: 0.391
- composite z-score [7]: 1.14
- z-score [8]: -4.73 (inactive)
- composite z-score [9]: 0.419
- composite z-score [10]: -0.069
- composite z-score [11]: 1.56
- z-score [12]: 1.44 (inactive)
- z-score [13]: -3.05 (inactive)
- z-score [14]: 6.17 (inactive)
- composite z-score [15]: 2.49
- z-score [16]: 1.36 (inactive)
- composite z-score [17]: -0.0664
- composite z-score [18]: 1.62
- composite z-score [19]: 0.981
- composite z-score [20]: -0.103

Structure (SMILES): NCCCCCCNC(=O)[C@@H]1C[C@@H]2C(=O)N[C@@H](Cc3ccccc3)C(=O)N2[C@@H]1c1ccc(O)cc1
- composite z-score [1]: 1.38
- composite z-score [2]: 0.757
- composite z-score [3]: -0.0715
- composite z-score [4]: -0.113
- composite z-score [5]: 0.179
- composite z-score [6]: 1.25
- composite z-score [7]: 1.33
- z-score [8]: 0.611 (inactive)
- composite z-score [9]: 0.422
- composite z-score [10]: -0.265
- composite z-score [11]: 0.914
- z-score [12]: -0.507 (inactive)
- z-score [13]: -1.11 (inactive)
- z-score [14]: -0.373 (inactive)
- composite z-score [15]: 1.36
- z-score [16]: 0.792 (inactive)
- composite z-score [17]: 0.635
- composite z-score [18]: 0.561
- composite z-score [19]: 0.164
- composite z-score [20]: -0.063

Structure (SMILES): C=C(CCCC)/C(=C/C[C@H](OC(=O)c1ccncc1)c1ccc(CO)o1)c1cnc2ccccc2c1
- composite z-score [1]: -0.408
- composite z-score [2]: 0.536
- composite z-score [3]: -0.0332
- composite z-score [4]: 0.941
- composite z-score [5]: 1.41
- composite z-score [6]: -0.185
- composite z-score [7]: 1.04
- z-score [8]: -0.587 (inactive)
- composite z-score [9]: 0.761
- composite z-score [10]: 0.265
- composite z-score [11]: 1.56
- z-score [12]: 3.23 (inactive)
- z-score [13]: -1.99 (inactive)
- z-score [14]: -0.516 (inactive)
- composite z-score [15]: 1.89
- z-score [16]: 0.74 (inactive)
- composite z-score [17]: -0.0102
- composite z-score [18]: 1.19
- composite z-score [19]: 1.09
- composite z-score [20]: 0.0221

Structure (SMILES): CCN(CC)c1ccc(N2CC=CC34O[C@@H]5C=CCOC(=O)[C@@H]5[C@H]3C(=O)N(C(C)CO)[C@@H]4C2=O)cc1 (stereo not given in full)
- composite z-score [1]: 0.652
- composite z-score [2]: -0.893
- composite z-score [3]: -0.171
- composite z-score [4]: -0.784
- composite z-score [5]: -1.58
- composite z-score [6]: 0.392
- composite z-score [7]: 0.344
- z-score [8]: 0.403 (inactive)
- composite z-score [9]: -0.278
- composite z-score [10]: -0.0296
- composite z-score [11]: -1.48
- z-score [12]: -0.185 (inactive)
- z-score [13]: -1.4 (inactive)
- z-score [14]: -0.8 (inactive)
- composite z-score [15]: -0.151
- z-score [16]: 1.7 (inactive)
- composite z-score [17]: -0.0592
- composite z-score [18]: -1.39
- composite z-score [19]: -0.894
- composite z-score [20]: -0.252

Structure (SMILES): C=CC[C@@]1(C(=O)NCc2ccccc2)N=C(c2ccc(OCCCO)cc2)O[C@@H]1c1ccccc1
- composite z-score [1]: 1.17
- composite z-score [2]: 0.945
- composite z-score [3]: -0.0778
- composite z-score [4]: -0.523
- composite z-score [5]: -0.347
- composite z-score [6]: 1.61
- composite z-score [7]: 0.845
- z-score [8]: -2.56 (inactive)
- composite z-score [9]: 0.3
- composite z-score [10]: -0.191
- composite z-score [11]: 1.29
- z-score [12]: -2.54 (inactive)
- z-score [13]: -4.81 (inactive)
- z-score [14]: 12.3 (active)
- composite z-score [15]: 3.19
- z-score [16]: 2.92 (inactive)
- composite z-score [17]: 0.195
- composite z-score [18]: -0.469
- composite z-score [19]: 0.311
- composite z-score [20]: -0.147

Structure (SMILES): O=C(O)[C@H]1C[C@H]2C(=O)NCC(=O)N2[C@H]1c1cccc(OCCO)c1
- composite z-score [1]: 2.86
- composite z-score [2]: 0.942
- composite z-score [3]: 0.0568
- composite z-score [4]: -0.213
- composite z-score [5]: 0.29
- composite z-score [6]: 1.41
- composite z-score [7]: 0.986
- z-score [8]: 5.62 (inactive)
- composite z-score [9]: 1.98
- composite z-score [10]: 0.745
- composite z-score [11]: 1.23
- z-score [12]: -1.63 (inactive)
- z-score [13]: -2.01 (inactive)
- z-score [14]: -1.11 (inactive)
- composite z-score [15]: 1.51
- z-score [16]: 2.5 (inactive)
- composite z-score [17]: 0.0889
- composite z-score [18]: 0.0133
- composite z-score [19]: 0.446
- composite z-score [20]: 0.108

Structure (SMILES): COc1ccc(C#Cc2ccc3c(c2)[C@]2(C(=O)N3)[C@H](c3ccc(O)cc3)N3[C@H](c4ccccc4)[C@H](c4ccccc4)OC(=O)[C@H]3[C@@H]2C(=O)N2CCN(c3ncccn3)CC2)cc1
- composite z-score [1]: 0.286
- composite z-score [2]: 1.31
- composite z-score [3]: -0.0625
- composite z-score [4]: 0.0869
- composite z-score [5]: 1.19
- composite z-score [6]: 1.64
- composite z-score [7]: 0.892
- z-score [8]: -0.36 (inactive)
- composite z-score [9]: 0.252
- composite z-score [10]: 0.186
- composite z-score [11]: 1.18
- z-score [12]: 0.478 (inactive)
- z-score [13]: -1.84 (inactive)
- z-score [14]: 2.15 (inactive)
- composite z-score [15]: 2.01
- z-score [16]: 1.99 (inactive)
- composite z-score [17]: 0.0708
- composite z-score [18]: -0.0098
- composite z-score [19]: 0.536
- composite z-score [20]: -0.0854

Structure (SMILES): COc1ccc([Si](C)(C)[C@H]2[C@H](CC(=O)N(CCO)Cc3ccccc3)O[C@@]3(C(=O)N(Cc4ccc(N5CCC5=O)cc4)c4ccccc43)[C@@H]2C)cc1
- composite z-score [1]: 0.278
- composite z-score [2]: 0.323
- composite z-score [3]: -0.128
- composite z-score [4]: -1.07
- composite z-score [5]: -0.741
- composite z-score [6]: 1.02
- composite z-score [7]: 0.469
- z-score [8]: -2.75 (inactive)
- composite z-score [9]: -0.336
- composite z-score [10]: -0.226
- composite z-score [11]: 0.499
- z-score [12]: 0.478 (inactive)
- z-score [13]: 0.617 (inactive)
- z-score [14]: 1.96 (inactive)
- composite z-score [15]: 0.953
- z-score [16]: 1.48 (inactive)
- composite z-score [17]: -0.166
- composite z-score [18]: -0.156
- composite z-score [19]: -0.813
- composite z-score [20]: -0.302

Structure (SMILES): C[C@@H](OCc1ccccc1)C1NC(=O)[C@@]23C(=O)N[C@@H](Cc4ccccc4)C2[C@H](C)[C@@]2(C)O[C@H]2C3/C=C/C/C=C\CNC(=O)[C@@H]2CCCN2C1=O (stereo not given in full)
- composite z-score [1]: -0.0401
- composite z-score [2]: -0.332
- composite z-score [3]: -0.146
- composite z-score [4]: -0.595
- composite z-score [5]: -0.571
- composite z-score [6]: -0.52
- composite z-score [7]: 0.633
- z-score [8]: 1.91 (inactive)
- composite z-score [9]: -0.111
- composite z-score [10]: -0.343
- composite z-score [11]: -0.449
- z-score [12]: -0.399 (inactive)
- z-score [13]: -0.985 (inactive)
- z-score [14]: -0.266 (inactive)
- composite z-score [15]: -0.139
- z-score [16]: 2.34 (inactive)
- composite z-score [17]: -0.0901
- composite z-score [18]: -0.315
- composite z-score [19]: -0.665
- composite z-score [20]: -0.209
